{
  "source": "PubChem BioAssay AID1259341",
  "about": "(Broad Institute, 2017)",
  "note": "A number with no mark means an inactive call. Active and inactive are the calls of the source.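 Rule for the calls: active = activity change under -35% in any replicate well, with more than 20 beads read in that well; inactive = the rest.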",
  "data": [
    {"biological_target": "Caspase recruitment domain-containing protein 9 (Homo sapiens) + E3 ubiquitin-protein ligase TRIM62 (Homo sapiens) (UniProt Q9H257+Q9BVG3)", "sequence (Q9BVG3 whole entry, looked up, the tested form may be a part)": "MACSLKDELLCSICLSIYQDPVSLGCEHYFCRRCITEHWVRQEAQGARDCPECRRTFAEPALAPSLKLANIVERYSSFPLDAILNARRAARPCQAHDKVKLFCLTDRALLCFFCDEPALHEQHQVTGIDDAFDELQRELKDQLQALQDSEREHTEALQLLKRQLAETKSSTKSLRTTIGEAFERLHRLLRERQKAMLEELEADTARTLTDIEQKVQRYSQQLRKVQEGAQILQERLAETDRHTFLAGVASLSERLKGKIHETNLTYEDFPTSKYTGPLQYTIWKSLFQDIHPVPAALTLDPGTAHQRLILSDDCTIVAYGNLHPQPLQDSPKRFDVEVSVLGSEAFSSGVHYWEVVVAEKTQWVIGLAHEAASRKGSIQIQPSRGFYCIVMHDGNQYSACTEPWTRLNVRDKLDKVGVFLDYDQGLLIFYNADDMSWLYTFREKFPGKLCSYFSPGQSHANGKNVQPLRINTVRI", "sequence (Q9H257 whole entry, looked up, the tested form may be a part)": "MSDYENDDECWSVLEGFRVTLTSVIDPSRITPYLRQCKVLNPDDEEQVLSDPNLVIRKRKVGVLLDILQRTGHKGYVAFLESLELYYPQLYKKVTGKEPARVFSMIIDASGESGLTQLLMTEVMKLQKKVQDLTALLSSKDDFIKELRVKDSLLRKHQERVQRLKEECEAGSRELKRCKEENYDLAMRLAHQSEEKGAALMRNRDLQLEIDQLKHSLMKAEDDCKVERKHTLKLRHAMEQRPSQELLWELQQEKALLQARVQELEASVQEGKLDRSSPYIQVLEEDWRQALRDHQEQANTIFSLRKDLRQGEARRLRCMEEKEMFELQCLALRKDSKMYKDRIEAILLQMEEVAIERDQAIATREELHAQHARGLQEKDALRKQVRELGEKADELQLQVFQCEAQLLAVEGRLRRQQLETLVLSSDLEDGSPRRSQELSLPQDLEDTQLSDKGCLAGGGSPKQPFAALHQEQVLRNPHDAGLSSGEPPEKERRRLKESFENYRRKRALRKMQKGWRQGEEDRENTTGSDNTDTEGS", "assay": "disruptors of CARD9-TRIM62 binding, primary screen, cell lysate, HEK293FT lysates, Luminex bead ELISA (AID 1259341);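 note: PE anti-Flag signal of Flag-CARD9 captured by myc-TRIM62 beads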", "conditions": "PE fluorescence, stronger effect = lower value, concentration not given here", "values": [
      {"smiles": "CN(Cc1ccco1)S(=O)(=O)c1nnc(NC(=O)c2ccccc2)s1", "activity change, negative = inhibition": "13.7%"},
      {"smiles": "COc1ccc(N2CC3=C(N2)c2ccccc2CC3)cc1", "activity change, negative = inhibition": "25.5%"},
      {"smiles": "COCC(=O)n1nc(-c2ccco2)nc1NCc1cccs1", "activity change, negative = inhibition": "-2.31%"},
      {"smiles": "O=C(Nc1cccc2nsnc12)c1ccc(-c2cccc(Cl)c2)o1", "activity change, negative = inhibition": "11.7%"},
      {"smiles": "NC(=O)C1(N2CCCCC2)CCN(c2ncc(NC(=O)c3cccc(Cl)c3)cc2C(=O)O)CC1", "activity change, negative = inhibition": "-53.8% (active)"},
      {"smiles": "Fc1ccc(CSc2nnc(-c3cccnc3)n2Cc2ccco2)cc1", "activity change, negative = inhibition": "0.116%"},
      {"smiles": "CCCc1oc(C(=O)O)cc1CN", "activity change, negative = inhibition": "-4.57%"},
      {"smiles": "Cc1ccc(C(=O)Nc2cnc(N3CCC(C(N)=O)(N4CCCCC4)CC3)c(C(=O)O)c2)cc1", "activity change, negative = inhibition": "-51.3% (active)"},
      {"smiles": "COc1ccc2nc(-c3ccco3)c(-c3ccco3)nc2c1", "activity change, negative = inhibition": "-3.64%"},
      {"smiles": "CCc1oc2ccccc2c1C(=O)CCN1CCCCC1", "activity change, negative = inhibition": "2.4%"},
      {"smiles": "c1ccc(-c2nc(-c3ccco3)n3ccccc23)cc1", "activity change, negative = inhibition": "-5.09%"},
      {"smiles": "O=C(Nc1nc(-c2nc3ccccc3s2)cs1)c1ccco1", "activity change, negative = inhibition": "1.21%"},
      {"smiles": "COc1ccc(S(=O)(=O)N2CCOCC2)cc1NC(=O)c1cccc(-n2cccc2)c1", "activity change, negative = inhibition": "-8.72%"},
      {"smiles": "NC(=O)C1(N2CCCCC2)CCN(c2ncc(NC(=O)c3ccc(Cl)cc3)cc2C(=O)O)CC1", "activity change, negative = inhibition": "-54.5% (active)"},
      {"smiles": "NC(=O)c1ccc(CN2C(=O)C3(CCNCC3)Nc3ccccc32)cc1", "activity change, negative = inhibition": "-4.33%"},
      {"smiles": "CCc1ccc(Nc2nc(C(=O)NCc3ccc(N(C)C)cc3)nc3ccccc23)cc1", "activity change, negative = inhibition": "-21%"},
      {"smiles": "NC(=O)C1(N2CCCCC2)CCN(c2ncc(NC(=O)c3ccccc3)cc2C(=O)O)CC1", "activity change, negative = inhibition": "-57.3% (active)"},
      {"smiles": "C[n+]1cccc2cccc(O)c21", "activity change, negative = inhibition": "-2.89%"},
      {"smiles": "On1c(-c2ccco2)nc2c1CCc1nonc1-2", "activity change, negative = inhibition": "-2.2%"},
      {"smiles": "CCn1ccnc1C1CCN(C(=O)CCn2c(C)nc3ccccc32)CC1", "activity change, negative = inhibition": "-6.29%"},
      {"smiles": "C(=N\\n1cnnc1SCc1ccccc1)/c1ccco1", "activity change, negative = inhibition": "4.53%"},
      {"smiles": "C[C@H](CO)N1C[C@H](C)[C@@H](CN(C)CC2CCCCC2)OCCCC[C@H](C)Oc2ccc(NS(=O)(=O)c3cccs3)cc2C1=O", "activity change, negative = inhibition": "9.64%"},
      {"smiles": "CCOC(=O)/C=C/S(=O)(=O)c1ccc(NC(C)=O)cc1", "activity change, negative = inhibition": "-8.13%"},
      {"smiles": "Cc1noc(C)c1S(=O)(=O)Nc1ccc2c(c1)C(=O)N([C@H](C)CO)C[C@H](C)[C@@H](CN(C)CC1CCCCC1)OCCCC[C@H](C)O2", "activity change, negative = inhibition": "7.9%"},
      {"smiles": "Cc1[nH]c2ccc(Cl)cc2c(=O)c1CN1CCCC1", "activity change, negative = inhibition": "0.531%"},
      {"smiles": "O=C1NC(c2ccc(Br)cc2)Nc2sc3c(c21)CCC3", "note": "(stereo unspecified)", "activity change, negative = inhibition": "-3.86%"},
      {"smiles": "O=C(CC1Nc2ccccc2OC1=O)Nc1ccc(Cl)cc1", "note": "(stereo unspecified)", "activity change, negative = inhibition": "13.8%"},
      {"smiles": "CCC12CCCN3CCc4c(n(c5ccccc45)C(O)(C(=O)OC)C1)C32", "note": "(stereo unspecified)", "activity change, negative = inhibition": "-2.25%"},
      {"smiles": "CC(C(=O)N1CCCC1)N1CCN(c2ccccc2O)CC1", "note": "(stereo unspecified)", "activity change, negative = inhibition": "5.92%"},
      {"smiles": "CCCOc1ccc(CCC(=O)O)cc1", "activity change, negative = inhibition": "-3.23%"},
      {"smiles": "Cc1noc(C)c1S(=O)(=O)Nc1ccc2c(c1)C(=O)N([C@H](C)CO)C[C@H](C)[C@@H](CN(C)C(=O)C1CCCCC1)OCCCC[C@H](C)O2", "activity change, negative = inhibition": "7.66%"},
      {"smiles": "CCOc1ccccc1NC(=O)N1CCCC(c2nccn2CCOC)C1", "note": "(stereo unspecified)", "activity change, negative = inhibition": "-5.04%"},
      {"smiles": "O=C(O)COCC(=O)NCc1ccco1", "activity change, negative = inhibition": "1.03%"},
      {"smiles": "O=C(NCc1cccnc1)c1ccccc1-c1nc(-c2ccccc2)no1", "activity change, negative = inhibition": "-1.01%"},
      {"smiles": "Cc1c(/C=C/c2nc3ccccc3c(=O)n2-c2ccccn2)c2ccccc2n1C", "activity change, negative = inhibition": "-1.2%"},
      {"smiles": "O=C(NCc1ccco1)C1CCCN(S(=O)(=O)c2cccc3nonc23)C1", "note": "(stereo unspecified)", "activity change, negative = inhibition": "0.63%"}
    ]}
  ]
}
